About 3,300 (8.5%) of roughly 39,000 compounds were called active. For the sample, actives were picked, then their nearest neighbours and some compounds at random.
What follows are compounds tested on HepG2 (assay: cytotoxicity call (relative viability < 0.9)). Conditions: 10 µM.

| SMILES | cytotoxicity call |
| --- | --- |
| COCC(=O)N(C)C[C@H]1Oc2cc(C#CCC3CCCC3)ccc2S(=O)(=O)N([C@H](C)CO)C[C@H]1C | inactive |
| Cc1ccc(S(=O)(=O)Nc2ccc3c(c2)C(=O)N([C@H](C)CO)C[C@H](C)[C@H](CN(C)Cc2ccc(C(F)(F)F)cc2)OCCCC[C@H](C)O3)cc1 | inactive |
| CCOCc1c[nH]c(=O)[nH]c1=O | inactive |
| C[C@@H]1CN([C@@H](C)CO)C(=O)c2cc(NC(=O)Nc3ccc(C(F)(F)F)cc3)ccc2O[C@@H](C)CCCCO[C@@H]1CN(C)C(=O)CCCN(C)C | inactive |
| O=C(O)CC1CCOCC1 | inactive |
| CC(C)NC(=O)N(C)C[C@H]1Oc2ccc(NC(=O)C3CCCCC3)cc2CC(=O)N([C@@H](C)CO)C[C@H]1C | inactive |
| C/C=C/c1ccc2c(c1)O[C@H](CN(C)Cc1ccc(C(=O)O)cc1)[C@@H](C)CN([C@@H](C)CO)S2(=O)=O | inactive |
| CCN(CC)CCOC(=O)c1ccc(N)cc1.Cl | inactive |
| COC(=O)[C@@H]1C(=O)NC[C@H]1c1ccccc1 | inactive |
| NCC[C@H]1CC[C@H](NC(=O)Nc2ccc(F)cc2)[C@H](CO)O1 | inactive |
| CO[C@H]1O[C@H](CO)[C@@H](OC(=O)Nc2ccccc2-c2ccccc2)[C@H](OC(=O)Nc2ccccc2)[C@@H]1OC(=O)Nc1ccccc1 | active |
| C[C@@H]1CCCCO[C@@H](CN(C)Cc2ccc(C(F)(F)F)cc2)[C@@H](C)CN([C@H](C)CO)C(=O)c2cc(NC(=O)Nc3ccccc3)ccc2O1 | inactive |
| CN(C)CCNC(=O)c1ccccn1 | inactive |
| Cc1cc(C(=O)Nc2cccc3c2O[C@@H](CN(C)C(=O)Nc2ccccc2)[C@H](C)CN([C@@H](C)CO)C3=O)n(C)n1 | inactive |
| COc1ccc(CN(C)C[C@@H]2OCCCC[C@@H](C)Oc3ccc(NC(=O)Nc4ccc(C(F)(F)F)cc4)cc3C(=O)N([C@@H](C)CO)C[C@@H]2C)cc1 | active |
| C[C@@H]1CN([C@@H](C)CO)C(=O)Cc2cc(NC(=O)Nc3ccc(C(F)(F)F)cc3)ccc2O[C@@H]1CN(C)Cc1ccc(C(=O)O)cc1 | inactive |
| COc1ccccc1[C@@H](NC(=O)C1CCN(CCOc2ccc(Cl)cc2Cl)CC1)c1ccccn1 | inactive |
| COc1ccc(C[C@@H]2c3cc(OC)c(OC)cc3CC[N@+]2(C)CCC(=O)OCCCCCOC(=O)CC[N@@+]2(C)CCc3cc(OC)c(OC)cc3[C@H]2Cc2ccc(OC)c(OC)c2)cc1OC | active |
| C[C@@H]1CCCCO[C@@H](CN(C)Cc2ccc(C(F)(F)F)cc2)[C@@H](C)CN([C@@H](C)CO)C(=O)c2cc(NS(=O)(=O)c3ccccc3)ccc2O1 | active |
| C[C@H]1CCCCO[C@@H](CN(C)CC2CCCCC2)[C@@H](C)CN([C@@H](C)CO)C(=O)c2cc(NS(=O)(=O)c3ccc(Cl)cc3)ccc2O1 | inactive |
| COc1ccc(S(=O)(=O)Nc2cccc3c2O[C@H](CN(C)S(=O)(=O)c2cccs2)[C@@H](C)CN([C@H](C)CO)C3=O)cc1 | inactive |

| SMILES | cytotoxicity call |
| --- | --- |
| C[C@H]1CN([C@@H](C)CO)C(=O)c2c(c3ccccc3n2C)-c2ccccc2CO[C@@H]1CN(C)C(=O)c1cc(Cl)cc(Cl)c1 | inactive |
| COc1ccc2c3c([nH]c2c1)[C@H](CO)N(Cc1ccc(cc1)Cl)C[C@]13CN(CCc2ccccc2)C1 | active |
| CO[C@@H]1CN(C)C(=O)c2ccc(NS(C)(=O)=O)cc2OC[C@@H](C)N(C(=O)C2CCCCC2)C[C@H]1C | inactive |
| Cc1ccc(S(=O)(=O)Nc2ccc3c(c2)C(=O)N([C@@H](C)CO)C[C@H](C)[C@@H](CN(C)C(=O)Nc2ccc(F)cc2)OCCCC[C@H](C)O3)cc1 | inactive |
| COc1ccc(cc1)CN1CC[C@]2(CC1)CN([C@H](CO)c1[nH]c3cc(ccc3c12)OC)C(=O)Nc1ccc(cc1)F | active |
| COc1ccccc1CNC(=O)C[C@H]1C[C@@H]2c3cc(NC(=O)C4CCOCC4)ccc3O[C@@H]2[C@@H](CO)O1 | inactive |
| O=C1CN(S(=O)(=O)Cc2ccccc2)C[C@@H]2[C@@H](c3ccc(C#Cc4ccc(F)cc4)cc3)[C@H](CO)N12 | active |
| C[C@@H]1CN([C@H](C)CO)C(=O)c2cccc(NC(=O)Nc3ccc(C(F)(F)F)cc3)c2O[C@@H]1CN(C)C(=O)NC1CCCCC1 | active |
| NNC(=S)NCc1cccs1 | inactive |
| CCC(=O)Nc1ccc2c(c1)OC[C@@H](C)N(S(=O)(=O)c1cn(C)cn1)C[C@@H](C)[C@H](OC)CN(C)C2=O | inactive |
| Cc1ccc(S(=O)(=O)Nc2ccc3c(c2)C(=O)N([C@@H](C)CO)C[C@H](C)[C@@H](CN(C)Cc2ccc(Cl)c(Cl)c2)OCCCC[C@@H](C)O3)cc1 | active |
| Cc1ccccc1N1CCN(S(=O)(=O)C[C@]23CC[C@H](C[C@@H]2NC(=O)[C@@H](N)CCS(C)(=O)=O)C3(C)C)CC1 | inactive |
| CCCc1nn(C)c2c(=O)[nH]c(-c3cc(S(=O)(=O)N4CCN(C)CC4)ccc3OCC)nc12.O=C(O)CC(O)(CC(=O)O)C(=O)O | active |
| O=C(C[C@@H]1CC[C@@H]2[C@H](COC[C@H](O)CN2C(=O)c2ccccn2)O1)NC1CCC1 | inactive |
| CCCNC(=O)N1C[C@H](O)COC[C@@H]2O[C@@H](CC(=O)N3CCOCC3)CC[C@H]21 | inactive |
| CC(=O)Nc1ccc(C(=O)NN)cc1 | inactive |
| C[C@H]1CN([C@@H](C)CO)C(=O)c2cc(NC(=O)Cc3cn(C)c4ccccc34)ccc2O[C@H]1CN(C)Cc1ccc(Oc2ccccc2)cc1 | inactive |
| C[C@H]1CN([C@@H](C)CO)C(=O)Cc2cc(NS(=O)(=O)c3ccccc3)ccc2O[C@@H]1CN(C)S(=O)(=O)c1ccc(F)cc1 | inactive |
| CC(C)C[C@@](O)(CC(=O)O)C(=O)O | inactive |
| C[C@@H]1CCCCO[C@H](CN(C)C(=O)Nc2ccc(C(F)(F)F)cc2)[C@@H](C)CN([C@@H](C)CO)C(=O)c2cc(NS(=O)(=O)c3ccc(Cl)cc3)ccc2O1 | inactive |
| C[C@@H]1CN([C@H](C)CO)C(=O)Cc2cc(NC(=O)C3CCCCC3)ccc2O[C@H]1CN(C)S(C)(=O)=O | inactive |

| SMILES | cytotoxicity call |
| --- | --- |
| COc1ccc(S(=O)(=O)N(C)C[C@@H]2Oc3ccc(NC(=O)Nc4ccc(Cl)c(Cl)c4)cc3CC(=O)N([C@@H](C)CO)C[C@@H]2C)cc1Cl | active |
| C=C(C)C1CCC2(C)CCC3(C)C(CCC4C5(C)CCC(O)C(C)(C)C5CCC43C)C12 (stereo not given) | inactive |
| C[C@@H]1CN([C@@H](C)CO)C(=O)c2cc(NC(=O)C3CCCCC3)ccc2O[C@@H](C)CCCCO[C@@H]1CN(C)Cc1ccc2c(c1)OCO2 | inactive |
| CS(=O)(=O)CS(=O)(=O)C1=C(N2CCOCC2)C2CCN1CC2 | inactive |
| CN(C)CCCCNC(=O)[C@@H]1C[C@@H]2C(=O)N[C@@H](CCCC[N+](C)(C)C)C(=O)N2[C@@H]1c1ccc(O)cc1 | inactive |
| C[C@@H]1CCCCO[C@@H](CN(C)CC2CCCCC2)[C@H](C)CN([C@H](C)CO)C(=O)c2cc(NC(=O)Nc3ccc(C(F)(F)F)cc3)ccc2O1 | active |
| COc1ccc(S(=O)(=O)N(C)C[C@H]2Oc3ccc(NC(=O)c4ccncc4)cc3CC(=O)N([C@H](C)CO)C[C@@H]2C)cc1 | inactive |
| C[C@H](CO)N1C[C@H](C)[C@H](CN(C)Cc2ccc(-c3ccccc3)cc2)Oc2ccc(NC(=O)Nc3ccc(C(F)(F)F)cc3)cc2CC1=O | active |
| C[C@H]1CN([C@@H](C)CO)C(=O)Cc2cc(NC(=O)Nc3ccc(C(F)(F)F)cc3)ccc2O[C@@H]1CN(C)Cc1ccc(C(F)(F)F)cc1 | inactive |
| COc1cccc(NC(=O)N(C)C[C@@H]2Oc3ncc(C#Cc4ccncc4)cc3C(=O)N([C@@H](C)CO)C[C@@H]2C)c1 | inactive |
| C[C@H](O)C#Cc1ccc2c(c1)O[C@@H](CN(C)C(=O)C1CCCCC1)[C@H](C)CN([C@@H](C)CO)S2(=O)=O | inactive |
| Cc1ccc(S(=O)(=O)Nc2cccc3c2O[C@@H](CN(C)S(=O)(=O)c2ccc(F)cc2)[C@H](C)CN([C@H](C)CO)C3=O)cc1 | inactive |
| C[C@@H]1CCCCO[C@H](CN(C)Cc2ccc(Cl)c(Cl)c2)[C@@H](C)CN([C@@H](C)CO)C(=O)c2cc(NC(=O)CCC(F)(F)F)ccc2O1 | inactive |
| N#CCC(=O)Nc1ccncc1 | inactive |
| C[C@H]1O[C@@H](O[C@H]2[C@@H](O)C[C@H](O[C@H]3[C@@H](O)C[C@H](O[C@H]4CC[C@@]5(C)[C@H](CC[C@@H]6[C@@H]5C[C@@H](O)[C@@]5(C)[C@@H](C7=CC(=O)OC7)CC[C@]65O)C4)O[C@@H]3C)O[C@@H]2C)C[C@H](O)[C@@H]1O | active |
| COc1ccc(CN(C)C[C@H]2OCCCC[C@H](C)Oc3ccc(NC(=O)Nc4cccc5ccccc45)cc3C(=O)N([C@@H](C)CO)C[C@@H]2C)cc1 | inactive |
| CC(C)CC#Cc1ccc2c(c1)O[C@H](CN(C)C(=O)c1cccnc1)[C@@H](C)CN([C@@H](C)CO)S2(=O)=O | inactive |
| CC(C)NC(=O)Nc1cccc2c1O[C@H](CN(C)Cc1ccc(C(=O)O)cc1)[C@H](C)CN([C@H](C)CO)C2=O | inactive |
| COc1ccc(S(=O)(=O)N(C)C[C@H]2Oc3ccc(NC(=O)Cc4ccccc4)cc3CC(=O)N([C@H](C)CO)C[C@@H]2C)cc1 | inactive |
| COc1ccc(S(=O)(=O)N(C)C[C@@H]2OCCCC[C@@H](C)Oc3ccc(NC(=O)CCCCCC(=O)Nc4ccccc4N)cc3C(=O)N([C@H](C)CO)C[C@@H]2C)cc1 | inactive |

From the antibiotic and cytotoxicity screens of Wong et al. (2023)
